Source: the supplement of paper PMC4840960
Where a name gives a salt, the structure may show the parent alone.

system: E18 rat cortical neuron-glia co-culture; assay: myelination (MBP fiber length per Olig2+ nucleus), % of 1 µM DAPT response (DMSO = 0) (% of DAPT); higher = more myelination, active = 50 or more; details: 1 µM; treatment time: 8 days (DIV5-DIV13)
Procedure, shortened: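 Library compounds at 1 or 5 µM in myelination medium were applied from DIV5 to DIV13 to papain-dissociated E18 rat cortical co-cultures seeded at 20,000 cells/well on poly-d-lysine/laminin 96-well plates. Fixed cells (4 % paraformaldehyde) were immunostained for MBP and Olig2 with DAPI, and four 10X fields were analysed in each duplicate well. Continuous straight MBP fiber length per Olig2+ nucleus was set to 0 for 0.1 % DMSO and to 100 for a 1 µM positive control.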

myelination, inactive:
O=C(O)c1cc(=O)c2c(OCC(O)COc3cccc4oc(C(=O)O)cc(=O)c34)cccc2o1 [Cromolyn Sodium] -7.17, COC(=O)C1=C(C)NC(C)=C(C(=O)OCCN(C)Cc2ccccc2)C1c1cccc([N+](=O)[O-])c1 (configuration not stated) [Nicardipine] -8.17, CN1CCN2c3ncccc3Cc3ccccc3C2C1 (configuration not stated) [Remergil] 4.96, O=c1[nH]cnc2c1ncn2[C@H]1CC[C@@H](CO)O1 [2',3'-Dideoxyinosine] -2.19, COc1cc(C[C@@H](CO)[C@H](CO)Cc2ccc(O)c(OC)c2)ccc1O [Secoisolariciresinol] -4.03, Nc1nc(N)nc(-c2cc(Cl)ccc2Cl)n1 [Irsogladine] -14.2, CCCOc1ccc(C(=O)OCCN(CC)CC)cc1N [Proxymetacaine] 13.3, CCc1cc(C(N)=S)ccn1 [Ethionamide] -1.99, CC(COc1ccccc1Cc1ccccc1)N1CCCCC1 (configuration not stated) [Benproperine] -8.06, CC(=O)NC[C@H]1CN(c2ccc(N3CCOCC3)c(F)c2)C(=O)O1 [linezolid] -7.33, CC(C)(S)[C@@H](N)C(=O)O [Penicillamine] -2.14, CCCC(=O)Nc1ccc(OCC(O)CNC(C)C)c(C(C)=O)c1 (configuration not stated) [Acebutolol] -40.3, CC(C)(C)NCC(O)c1cc(O)cc(O)c1 (configuration not stated) [Terbutaline] -15.9, CC(=O)OCC(=O)[C@@]12OC(C)(C)O[C@@H]1C[C@H]1[C@@H]3C[C@H](F)C4=CC(=O)C=C[C@]4(C)[C@@]3(F)[C@@H](O)C[C@@]12C [Fluocinonide] -38, CC(=O)CC(c1ccccc1)c1c(O)c2ccccc2oc1=O (configuration not stated) [Warfarin] -6.64, CN(C)CC/C=C1/c2ccccc2COc2ccc(CC(=O)O)cc21 [Olopatadine] -7.93, CCN1CCCC1CNC(=O)c1cc(S(N)(=O)=O)ccc1OC (configuration not stated) [Sulpiride] -10.3, C[C@]12CCC(=O)C=C1CC[C@@H]1[C@@H]2CC[C@@]2(C)[C@H]1CC[C@]2(O)C(=O)CO [Cortodoxone] -16.7, CCOc1cc(N)c(Cl)cc1C(=O)NCC1CN(Cc2ccc(F)cc2)CCO1 (configuration not stated) [Mosapride] -41.5, COc1ccc(Cl)cc1C(=O)NCCc1ccc(S(=O)(=O)NC(=O)NC2CCCCC2)cc1 [Glyburide] 1.49, Cc1ccc(N(CC2=NCCN2)c2cccc(O)c2)cc1 [Phentolamine] -21.8, CC(=O)O[C@H]1C[C@@H]2CC[C@@H]3[C@H](CC[C@@]4(C)[C@H]3C[C@H]([N+]3(C)CCCCC3)[C@@H]4OC(C)=O)[C@@]2(C)C[C@@H]1N1CCCCC1 [Vecuronium Bromide] -15.8, CC(=O)[C@@]1(O)CC[C@H]2[C@@H]3C[C@H](C)C4=CC(=O)C=C[C@]4(C)[C@@]3(F)[C@@H](O)C[C@@]21C [Fluorometholone] -5.67, C[C@@](Cc1ccc(O)c(O)c1)(NN)C(=O)O [Carbidopa] -3.67, CCCCC[C@H](O)/C=C/[C@H]1[C@H](O)CC(=O)[C@@H]1CCCCCCC(=O)O [Alprostadil] -1.94, O=C1Nc2ccccc2/C1=C1/Nc2ccccc2C1=O [Indirubin] -4.48, CCC1=C(C)CN(C(=O)NCCc2ccc(S(=O)(=O)NC(=O)N[C@H]3CC[C@H](C)CC3)cc2)C1=O [Glimepiride] -3.14, COc1c2occc2cc2ccc(=O)oc12 [Methoxsalen] -11.8, CNC(=C[N+](=O)[O-])NCCSCc1ccc(CN(C)C)o1 [Ranitidine] -19.6, O=C1CC[C@@H](C(=O)N2CSC[C@H]2C(=O)O)N1 [Pidotimod] -7.34, CN1CCC(=C2c3ccccc3CCc3sccc32)CC1 [Pizotyline] -41, Cc1ccnc2c1NC(=O)c1cccnc1N2C1CC1 [Nevirapine] -18.6, O=C(O)COCCN1CCN(C(c2ccccc2)c2ccc(Cl)cc2)CC1 (configuration not stated) [Cetirizine] -5.85, CC(C)/N=c1\cc2n(-c3ccc(Cl)cc3)c3ccccc3nc-2cc1Nc1ccc(Cl)cc1 [Clofazimine] -9.19, CC1CCN(CCCC(=O)c2ccc(F)cc2)CC1 [Melperone hydrochloride] -4.39, CCC(=O)O[C@@H]1CC(=O)O[C@H](C)C/C=C/C=C/[C@H](O)[C@H](C)C[C@H](CC=O)[C@H](O[C@@H]2O[C@H](C)[C@@H](O[C@H]3C[C@@](C)(O)[C@@H](OC(=O)CC)[C@H](C)O3)[C@H](N(C)C)[C@H]2O)[C@H]1OC [Midecamycin] -9.01, CCN1CCN(c2cc3c(cc2F)c(=O)c(C(=O)O)cn3C2CC2)CC1 [Enrofloxacin] -5.04
